# The supplement of paper PMC4466140
# Columns and labels:
# Test in all cases: SPOT peptide array binding signal intensity (averaged, normalized) (arbitrary units (background-subtracted, floor 0; scale differs between SH3 domains)); higher = stronger binding of the SH3 domain to the peptide
# CaNbp2 = biological target: CaNbp2
# In short: (§1)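 Binding signal refers to normalized, background-subtracted spot intensity averaged over replicates, expressed in arbitrary units that differ between domains. GST-fused SH3 domains from four yeast species were incubated at 10 μg/ml overnight at 4°C on cellulose membranes of synthetic 15-mer peptides with cysteines replaced by serines. Bound protein was detected with anti-GST antibody, an HRP anti-mouse secondary and luminol, and quantified with Genespotter.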
# CaRvs167 = biological target: CaRvs167
# In short: as §1
# CaRvs167-3 = biological target: CaRvs167-3
# In short: as §1
# CaSho1 = biological target: CaSho1
# In short: as §1
# CaSla1-D1-D2 = biological target: CaSla1-D1-D2
# In short: as §1
# CaSla1-D3 = biological target: CaSla1-D3
# In short: as §1
# ScAbp1 = biological target: ScAbp1
# In short: as §1
# ScBbc1 = biological target: ScBbc1
# In short: as §1
# ScBem1-D1 = biological target: ScBem1-D1
# In short: as §1
# ScBzz1-D1 = biological target: ScBzz1-D1
# In short: as §1
# ScBzz1-D2 = biological target: ScBzz1-D2
# In short: as §1
# ScCyk3 = biological target: ScCyk3
# In short: as §1
# ScFus1 = biological target: ScFus1
# In short: as §1
# ScHof1 = biological target: ScHof1
# In short: as §1
# ScHse1 = biological target: ScHse1
# In short: as §1
# ScLsb1 = biological target: ScLsb1
# In short: as §1
# ScLsb2 = biological target: ScLsb2
# In short: as §1
# ScLsb3 = biological target: ScLsb3
# In short: as §1
# ScLsb4 = biological target: ScLsb4
# In short: as §1
# ScMyo3 = biological target: ScMyo3
# In short: as §1
# ScMyo5 = biological target: ScMyo5
# In short: as §1
# ScNbp2 = biological target: ScNbp2
# In short: as §1
# ScPex13 = biological target: ScPex13
# In short: as §1
# ScRvs167 = biological target: ScRvs167
# In short: as §1
# ScSho1 = biological target: ScSho1
# In short: as §1
# ScSla1-D1-D2 = biological target: ScSla1-D1-D2
# In short: as §1
# ScSla1-D3 = biological target: ScSla1-D3
# In short: as §1
# SpAbp1-D1 = biological target: SpAbp1-D1
# In short: as §1
# SpBbc1 = biological target: SpBbc1
# In short: as §1
# SpBzz1-D1 = biological target: SpBzz1-D1
# In short: as §1
# SpBzz1-D2 = biological target: SpBzz1-D2
# In short: as §1
# SpCyk3 = biological target: SpCyk3
# In short: as §1
# SpHof1 = biological target: SpHof1
# In short: as §1
# SpHof1-2 = biological target: SpHof1-2
# In short: as §1
# SpHof1-3 = biological target: SpHof1-3
# In short: as §1
# SpHse1 = biological target: SpHse1
# In short: as §1
# SpLsb1 = biological target: SpLsb1
# In short: as §1
# SpLsb4 = biological target: SpLsb4
# In short: as §1
# SpMyo1 = biological target: SpMyo1
# In short: as §1
# SpNbp2 = biological target: SpNbp2
# In short: as §1
# SpPex13 = biological target: SpPex13
# In short: as §1
# SpRvs167 = biological target: SpRvs167
# In short: as §1
# SpSla1-D1-D2 = biological target: SpSla1-D1-D2
# In short: as §1
# SpSla1-D3 = biological target: SpSla1-D3
# In short: as §1
binder,measurement,setting,value
MTKTPETSPPKRPMG,SPOT peptide array binding signal intensity,CaNbp2,40.5
same,SPOT peptide array binding signal intensity,CaRvs167,17.8
same,SPOT peptide array binding signal intensity,CaRvs167-3,≤ 0
same,SPOT peptide array binding signal intensity,CaSho1,10.5
same,SPOT peptide array binding signal intensity,CaSla1-D1-D2,210
same,SPOT peptide array binding signal intensity,CaSla1-D3,106
same,SPOT peptide array binding signal intensity,ScAbp1,≤ 0
same,SPOT peptide array binding signal intensity,ScBbc1,0.5
same,SPOT peptide array binding signal intensity,ScBem1-D1,≤ 0
same,SPOT peptide array binding signal intensity,ScBzz1-D1,1
same,SPOT peptide array binding signal intensity,ScBzz1-D2,6
same,SPOT peptide array binding signal intensity,ScCyk3,≤ 0
same,SPOT peptide array binding signal intensity,ScFus1,≤ 0
same,SPOT peptide array binding signal intensity,ScHof1,1.25
same,SPOT peptide array binding signal intensity,ScHse1,18.5
same,SPOT peptide array binding signal intensity,ScLsb1,6.5
same,SPOT peptide array binding signal intensity,ScLsb2,2.5
same,SPOT peptide array binding signal intensity,ScLsb3,45.5
same,SPOT peptide array binding signal intensity,ScLsb4,10
same,SPOT peptide array binding signal intensity,ScMyo3,1860
same,SPOT peptide array binding signal intensity,ScMyo5,462
same,SPOT peptide array binding signal intensity,ScNbp2,25
same,SPOT peptide array binding signal intensity,ScPex13,24.2
same,SPOT peptide array binding signal intensity,ScRvs167,7.17
same,SPOT peptide array binding signal intensity,ScSho1,≤ 0
same,SPOT peptide array binding signal intensity,ScSla1-D1-D2,62.5
same,SPOT peptide array binding signal intensity,ScSla1-D3,65.2
same,SPOT peptide array binding signal intensity,SpAbp1-D1,3
same,SPOT peptide array binding signal intensity,SpBbc1,0.5
same,SPOT peptide array binding signal intensity,SpBzz1-D1,30.5
same,SPOT peptide array binding signal intensity,SpBzz1-D2,1.25
same,SPOT peptide array binding signal intensity,SpCyk3,1
same,SPOT peptide array binding signal intensity,SpHof1,18.5
same,SPOT peptide array binding signal intensity,SpHof1-2,18.2
same,SPOT peptide array binding signal intensity,SpHof1-3,≤ 0
same,SPOT peptide array binding signal intensity,SpHse1,13
same,SPOT peptide array binding signal intensity,SpLsb1,2.5
same,SPOT peptide array binding signal intensity,SpLsb4,285
same,SPOT peptide array binding signal intensity,SpMyo1,446
same,SPOT peptide array binding signal intensity,SpNbp2,5.5
same,SPOT peptide array binding signal intensity,SpPex13,≤ 0
same,SPOT peptide array binding signal intensity,SpRvs167,18.5
same,SPOT peptide array binding signal intensity,SpSla1-D1-D2,4
same,SPOT peptide array binding signal intensity,SpSla1-D3,17
